Experimental data reported in PubChem BioAssay.
Activity calls are given as the source filed them. Unless noted, no rule for the calls is given here.

Experiments:
[1] = compound effects on lung adenocarcinoma cell viability – A549, calcein-AM fluorescence, 48 h, basal, profiling panel (AID 1162); conditions: higher = more signal; also: test concentration not given here
[2] = compound effects on differentiated 3T3-L1 adipocyte viability – cell-based, 3T3-L1 adipocytes, calcein-AM fluorescence, 48 h, basal, profiling panel (AID 1163); conditions: 3T3-L1 adipocytes viability, higher = more signal; also: test concentration not given here
[3] = compound effects on hepatocellular carcinoma cell viability – HepG2, calcein-AM fluorescence, 48 h, basal, profiling panel (AID 1164); conditions: higher = more signal; also: test concentration not given here
[4] = compound effects on multiple myeloma cell viability – MM1S, calcein-AM fluorescence, 48 h, basal, profiling panel (AID 1165); conditions: higher = more signal; also: test concentration not given here
[5] = calcein-AM signal in unstimulated myeloma cells – cell-based, calcein-AM fluorescence, 48 h, PK04 Diversity Set, profiling panel (AID 1166); conditions: RPMI8226 myeloma viability, higher = more signal;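 also: cells grown under basal conditions without added stimulus; test concentration not given here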
[6] = JC-1 mitochondrial signal, unstimulated HepG2 cells – cell-based, JC-1 fluorescence, 24 h, 100 nL compound, profiling panel (AID 1167); conditions: HepG2 mitochondrial potential, higher = more signal; also: test concentration not given here
[7] = JC-1 mitochondrial signal, unstimulated adipocytes – cell-based, JC-1 fluorescence, 3T3-L1 adipocytes, 24 h, 100 nL compound, profiling panel (AID 1168); conditions: JC-1 mitochondrial fluorescence, higher = more signal, called active from +8 up or from −8 down; also: test concentration not given here
[8] = JC-1 mitochondrial signal, unstimulated myeloma cells – cell-based, JC-1 fluorescence, RPMI8226, 24 h, 100 nL compound, profiling panel (AID 1169); conditions: JC-1 mitochondrial potential fluorescence, higher = more signal; also: test concentration not given here
[9] = JC-1 mitochondrial signal, unstimulated MM1S myeloma – cell-based, JC-1 fluorescence, 24 h, 100 nL compound, profiling panel (AID 1170); conditions: MM1S mitochondrial potential, higher = more signal; also: test concentration not given here
[10] = resazurin metabolic signal in A549 cells – cell-based, resazurin fluorescence, 24 h, PK04 Diversity Set, profiling panel (AID 1171); conditions: A549 viability, higher = more signal, called active from +8 up or from −8 down; also: test concentration not given here
[11] = resazurin metabolic signal in HepG2 cells – cell-based, resazurin fluorescence, 24 h, PK04 Diversity Set, profiling panel (AID 1172); conditions: HepG2 viability, higher = more signal; also: test concentration not given here
[12] = budding yeast growth changes without added modifier – OD600, strain BY4716, 24 h, basal condition, primary screen (AID 1173); conditions: S. cerevisiae BY4716 growth, OD600, 24 h; higher = more signal, called active from +8 up or from −8 down
[13] = viability profiling in MM1S myeloma cells – cell-based, resazurin fluorescence, basal, 24 h, PK04 Diversity Set, profiling panel (AID 1174); conditions: higher = more signal, called active from +8 up or from −8 down; also: test concentration not given here
[14] = target: Dihydroorotate dehydrogenase (quinone), mitochondrial (Plasmodium falciparum (isolate 3D7)) (UniProt Q08210); test: inhibition of P. falciparum DHODH – biochemical, C-terminal His tag, absorbance 600 nm, primary screen (AID 1175); conditions: PfDHODH enzyme, DCIP absorbance 600 nm; higher = more signal, called active from +8 up or from −8 down;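 also: recombinant parasite enzyme with a five histidine tag at its C terminus; test concentration not given here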
[15] = inhibition of PAO1 biofilm formation – strain PAO1, LB-PBS medium, absorbance 600 nm, primary screen (AID 1176); also: test concentration not given here; conditions: P. aeruginosa PAO1 growth/biofilm, A600, 12 h; higher = more signal
[16] = growth modulation of vineyard yeast isolate – strain RM11-1a, OD600, basal, 24 h, primary screen (AID 1177);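 also: cultures grown under basal conditions with no added stressor; test concentration not given here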; conditions: S. cerevisiae RM11-1a growth, OD600, 24 h; higher = more signal, called active from +8 up or from −8 down
[17] = growth of efflux-deficient E. coli DRC39 – strain DRC39, OD650, 24 h, E. coli filamentation inducers, primary screen (AID 1178);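 also: growth measured as culture turbidity by optical density at 650 nm; test concentration not given here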; conditions: E. coli DRC39 acrAB, higher = more signal, called active from +8 up or from −8 down
[18] = growth of efflux-deficient E. coli DRC39 – strain DRC39, OD650, 48 h, E. coli filamentation inducers, primary screen (AID 1179);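 also: screen aims at cell division blockers that make cells filament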; conditions: E. coli DRC39 delta-acrAB growth, higher = more signal, called active from +8 up or from −8 down
[19] = viability profiling in RPMI8226 myeloma cells – cell-based, resazurin fluorescence, basal, 24 h, PK04 Diversity Set, profiling panel (AID 1180); conditions: higher = more signal;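 also: RPMI8826 multiple myeloma cell line at 5000 cells per well; test concentration not given here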
[20] = target: E3 ubiquitin-protein ligase XIAP (Homo sapiens) (UniProt P98170); test: small molecules binding XIAP protein – biophysical, small-molecule microarray, fluorescence 635 nm, primary screen (AID 1181); conditions: higher = more signal;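 also: score merges 667 nm emission and signal to noise over triplicate slides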
Sequence of E3 ubiquitin-protein ligase XIAP (Homo sapiens) (P98170 whole entry, looked up): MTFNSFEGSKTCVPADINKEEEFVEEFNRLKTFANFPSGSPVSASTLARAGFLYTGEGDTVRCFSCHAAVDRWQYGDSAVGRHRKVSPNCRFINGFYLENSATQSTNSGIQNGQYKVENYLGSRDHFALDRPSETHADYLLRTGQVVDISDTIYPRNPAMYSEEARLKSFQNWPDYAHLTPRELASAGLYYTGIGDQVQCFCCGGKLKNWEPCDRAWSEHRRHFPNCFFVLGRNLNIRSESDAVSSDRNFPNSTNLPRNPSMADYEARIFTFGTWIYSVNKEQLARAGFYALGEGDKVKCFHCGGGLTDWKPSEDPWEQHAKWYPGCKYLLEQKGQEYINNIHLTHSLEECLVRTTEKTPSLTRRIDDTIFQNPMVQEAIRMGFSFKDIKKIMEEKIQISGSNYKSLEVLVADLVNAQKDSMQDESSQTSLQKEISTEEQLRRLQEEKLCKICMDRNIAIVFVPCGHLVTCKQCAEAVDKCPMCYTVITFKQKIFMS

Sequence of Dihydroorotate dehydrogenase (quinone), mitochondrial (Plasmodium falciparum (isolate 3D7)) (Q08210 whole entry, looked up): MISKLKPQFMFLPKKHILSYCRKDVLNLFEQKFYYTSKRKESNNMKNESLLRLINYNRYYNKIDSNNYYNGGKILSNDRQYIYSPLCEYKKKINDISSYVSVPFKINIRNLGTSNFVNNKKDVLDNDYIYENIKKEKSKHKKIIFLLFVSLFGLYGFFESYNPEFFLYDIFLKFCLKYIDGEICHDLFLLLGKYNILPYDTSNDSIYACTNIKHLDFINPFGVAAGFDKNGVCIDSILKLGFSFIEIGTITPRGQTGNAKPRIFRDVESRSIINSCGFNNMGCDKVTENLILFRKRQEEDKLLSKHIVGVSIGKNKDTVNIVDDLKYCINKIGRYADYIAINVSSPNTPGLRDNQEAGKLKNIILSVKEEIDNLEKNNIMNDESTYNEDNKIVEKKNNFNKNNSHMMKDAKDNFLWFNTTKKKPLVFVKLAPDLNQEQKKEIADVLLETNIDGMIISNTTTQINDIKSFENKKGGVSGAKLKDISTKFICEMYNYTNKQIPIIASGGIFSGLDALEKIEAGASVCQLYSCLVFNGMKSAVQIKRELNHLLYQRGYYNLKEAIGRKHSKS

| Structure (SMILES) | z-score [1] | z-score [2] | z-score [3] | z-score [4] | z-score [5] | z-score [6] | z-score [7] | z-score [8] | z-score [9] | z-score [10] | z-score [11] | z-score [12] | z-score [13] | composite z-score [14] | z-score [15] | z-score [16] | z-score [17] | z-score [18] | z-score [19] | composite z-score [20] |
| --- | --- | --- | --- | --- | --- | --- | --- | --- | --- | --- | --- | --- | --- | --- | --- | --- | --- | --- | --- | --- |
| C=CC[C@H](OC(=O)Nc1ccc(SC)cc1)c1ccc(O)c(F)c1 | -1.24 | -0.152 | -1.82 | -1.59 | -1.64 | -3.17 | 2.25 (inactive) | -0.325 | -0.716 | -1.01 (inactive) | -0.124 | -15.5 (active) | -0.868 (inactive) | -1.32 (inactive) | 1.1 (inactive) | -11 (active) | 0.332 (inactive) | -0.343 (inactive) | -1.54 | 0.0297 |
| C=CCNC(=O)[C@H]1[C@@H]2C(=O)O[C@@H](c3ccccc3)[C@@H](c3ccccc3)N2[C@@H](c2ccc(OCCO)cc2)[C@]12C(=O)Nc1ccc(C#Cc3ccc(OC)cc3)cc12 | -1.09 | 2.01 | -0.845 | -0.291 | -2.14 | -1.38 | 3.11 (inactive) | -1.22 | -0.867 | -1.04 (inactive) | -1.06 | 2.32 (inactive) | -0.512 (inactive) | -2.27 (inactive) | 2.18 (inactive) | 3.66 (inactive) | -0.672 (inactive) | -0.995 (inactive) | -1.29 | 1.29 |
| O=C(c1ccccc1)N1Cc2ccccc2C[C@@]2(N=C(c3ccc(OCCCO)cc3)O[C@H]2c2ccccc2)C1=O | -1.12 | 0.862 | -1.18 | -3.31 | -4.05 | -1.68 | 0.471 (inactive) | -1.25 | -2.14 | -2.63 (inactive) | -1.51 | 0.728 (inactive) | -3.22 (inactive) | 0.23 (inactive) | 1.49 (inactive) | 1.39 (inactive) | 0.0557 (inactive) | -0.469 (inactive) | -3.73 | 0.0797 |
| C=C(C(=O)CC[C@H](OC(=O)c1ccccc1-c1ccccc1C(=O)O)c1ccc(OCCO)cc1)C(C)C | -0.535 | 0.484 | -0.659 | -1.43 | -1.48 | 0.17 | 0.447 (inactive) | 0.0683 | -0.0663 | 0.393 (inactive) | 0.0716 | -1.02 (inactive) | -0.22 (inactive) | -0.311 (inactive) | 0.509 (inactive) | -0.711 (inactive) | -0.0716 (inactive) | -0.698 (inactive) | 0 | 0.125 |
| COCCOC(=O)N1C(=O)[C@@]2(c3cc(C#CC4=CCCCC4)ccc31)[C@H](c1ccc(O)cc1)N1[C@H](c3ccccc3)[C@H](c3ccccc3)OC(=O)[C@H]1[C@@H]2C(=O)N1CCc2cc(OC)c(OC)cc2C1 | -0.565 | -0.154 | -0.493 | 0.0055 | -1.33 | 0.0573 | 1.8 (inactive) | -1.11 | -0.432 | 0.0836 (inactive) | 0.291 | 0.0658 (inactive) | -0.671 (inactive) | -0.0425 (inactive) | 0.902 (inactive) | 0.432 (inactive) | -0.184 (inactive) | -0.119 (inactive) | -0.161 | -0.0434 |
| COc1ccc([Si](C)(C)[C@H]2[C@H](CC(=O)N3CCC[C@H]3CO)O[C@@]3(C(=O)N(C)c4ccccc43)[C@@H]2C)cc1 | 0.183 | -0.522 | 0.233 | 0.0008 | 0.143 | -1.03 | -0.223 (inactive) | 0.812 | -0.265 | -0.394 (inactive) | -0.395 | 0.264 (inactive) | -0.212 (inactive) | -0.269 (inactive) | 1.32 (inactive) | 0.554 (inactive) | 0.133 (inactive) | -0.0566 (inactive) | -0.418 | 0.0473 |
| O=C1c2ccccc2[C@@]2(Cc3ccccc3N(CC(F)(F)F)C2=O)[C@H](c2ccc(CO)cc2)N1Cc1ccccc1 | -0.293 | 1.21 | -1.13 | 0.191 | -2.24 | -0.631 | -2.33 (inactive) | 0.928 | -1.09 | -0.279 (inactive) | -0.584 | 0.714 (inactive) | -0.0925 (inactive) | -17.8 (active) | 0.118 (inactive) | -0.224 (inactive) | 0.117 (inactive) | -1.66 (inactive) | -0.341 | -0.231 |
| O=C/C=C/c1ccc(-c2ccccc2)cc1 | 0.252 | 0.919 | -1.45 | -3.23 | -4.15 | -0.253 | 0.965 (inactive) | -0.853 | -3.05 | -0.539 (inactive) | -0.0736 | -18.6 (active) | -1.08 (inactive) | -2.53 (inactive) | -0.944 (inactive) | -21.6 (active) | 1.29 (inactive) | 0.917 (inactive) | -5.15 | 0.0097 |
| CC(CO)N1C(=O)[C@@H]2[C@H]3C(=O)OCC=C[C@H]3OC23C=CCN(c2ccc4ccccc4c2)C(=O)[C@@H]13 (stereo not given in full) | 0.0456 | 0.0291 | -0.432 | -0.496 | -0.149 | -0.626 | -0.654 (inactive) | 0.109 | 0.563 | 0.873 (inactive) | 0.984 | -0.0392 (inactive) | 0.224 (inactive) | 0.0007 (inactive) | -0.0432 (inactive) | -0.405 (inactive) | -0.398 (inactive) | -0.534 (inactive) | 0.492 | -0.138 |
